# The list is not random: actives were taken first. Their share in the collection is about 19%.
# Lassa entry inh: inhibitors of Lassa virus binding or cell entry; Lassa virus pseudotype entry inhibition, cell reporter; Potency, µM (series often up to 37.9 µM), for the others: at the highest dose activity change, negative = inhibition, actives largely listed as inhibitors; 1.2% of 300,000 active; calls by dose curve; tested in HEK293 cells; further: potency means the concentration at half of the fitted maximal effect; on the % scale 0 is the no-effect control and ±100 the full control effect; nearly all actives have a fitted effect of over 50% in size
# Marburg entry inh: blocks Marburg virus binding to or entry into cells. Marburg virus pseudotyped entry inhibition, cell reporter. 1.8% of 300,000 active. AID 540276. Potency, µM (doses to about 37.8 µM), for the others: at the top dose activity change, negative = inhibition, actives largely listed as inhibitors; calls by dose curve; tested in HEK293 cells; further: potency means the concentration at half of the fitted maximal effect; on the % scale 0 is the no-effect control and ±100 the full control effect
# Cycloheximide cs: counter-screen hit for Shiga toxin inhibitors, cycloheximide | cell reporter, cycloheximide protein synthesis inhibition counterscreen | 12% of 300,000 active | AID 2314 | max response, %; in the data active means max response mostly above about 13%, no sharp cut-off; inactive means mostly below about 14%; further: read at 38.3 µM for the half of the compounds with a filed dose; 0% is about no effect
# Shiga inhibitor: inhibitors of Shiga toxin in Vero cells. inhibition, % at 38.7 µM. Vero cells, Shiga toxin protein synthesis inhibition reporter. 9.2% of 290,000 active. AID 2315; in the data active means inhibition mostly above about 28%, no sharp cut-off; inactive means mostly below about 43%; further: 0% is about no effect
# Pf growth 48h: inhibits P. falciparum growth in the first generation, 48 h | P. falciparum luciferase growth in erythrocytes, 48 h | Potency, µM (doses to about 28.7 µM), inactives show at the top dose activity change, negative = inhibition, usual class: inhibitors | 5.9% of 310,000 active; further: potency means the concentration at half of the fitted maximal effect; on the % scale 0 is the no-effect control and ±100 the full control effect
#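 Luminescence readout; reporter = integrated firefly luciferase in P. falciparum. RBC culture at 2% hematocrit, 0.1% parasitemia final, 37 C/5% CO2; decreased signal taken as growth inhibition.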
# Pf growth 96h: P. falciparum growth inhibition at 96 hours. P. falciparum luciferase reporter growth, 96 h. Potency, µM (top dose mostly 28.7 µM), without a hit: at the highest dose activity change, negative = inhibition, hits mostly inhibitors. 6.9% of 320,000 active. AID 504834; further: potency means the concentration at half of the fitted maximal effect; on the % scale 0 is the no-effect control and ±100 the full control effect
#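 Plates of compound plus infected erythrocytes (2% hematocrit, 0.05% parasitemia final) incubate 96 hours, 37 C, 5% CO2. Detection reagent added; reduced luminescence from the parasites' luciferase reporter flags inhibition.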
# An asterisk follows results filed as active; ? = inconclusive; · = no result given; + = active, no number; [ ] = remark or other dose. Unless noted, the call rests on the fitted dose curve; in most records, active means well fitted inhibition curve with a large enough effect; inconclusive means small, poorly fitted or top-dose-only effect, or another doubt; inactive means no such curve, though single readings can be large or run the other way.
SMILES,Lassa entry inh,Marburg entry inh,Cycloheximide cs,Shiga inhibitor,Pf growth 48h,Pf growth 96h
COc1ccc(CCNC(=O)c2ccc3ccccc3n2)cc1,?,?,52.3*,69.3*,37.5%,38.9%
O=S(=O)(O)c1cc(O)c2c(O)c(N=Nc3cc(Cl)ccc3O)c(S(=O)(=O)O)cc2c1,?,?,-2.6,-0.8,-6.2%,2.3%
CCOC(=O)CSc1nc(N)c(C#N)c(-c2ccc(OCC)cc2)c1C#N,-16.4%,-20.8%,6.8,-13.5,34.8%,14.2%
Cc1ccc(C(C)C)c(OCCSc2nc3ccccc3n2CC(O)CO)c1 (centres undefined),2.7%[46.1 µM],-21.9%[46.1 µM],·,·,·,·
CCOc1ccc(CNC(=O)CCc2c(C)nn(-c3ccc(N4CCOCC4)nn3)c2C)cc1,15.6%[46.1 µM],·,·,·,·,·
Cc1ccccc1CN(c1ccc(C(=O)NCc2ccccn2)cc1)S(C)(=O)=O,3.5%[46.1 µM],5.1%[46.1 µM],-1.4,-9.1,1.1%,20.1%
CC1CN(C(=S)Nc2ccc(Br)cc2)CC(C)O1 (centres undefined),·,·,-2.7,-4.8,-8.2%,?
COc1ccc(NC(=O)C2CC(c3c(F)cccc3Cl)=NO2)cc1OC (centres undefined),·,·,21.0*,·,-15.2%,255.6%
CCOc1ccccc1/C=N/NC(=O)c1cccc(S(=O)(=O)N2CCOCC2)c1,2.2%[46.1 µM],11.8%[46.1 µM],-0.9,29.4,4.8%,14.0%
Oc1cc(NCc2ccc(F)cc2)cc2cccnc12,·,·,·,·,2.62µM*,1.85µM*
CC(=O)Nc1ccc(S(=O)(=O)NCCC(=O)N2CCC(Cc3ccccc3)CC2)cc1,?,?,·,·,?,5.22µM*
FC(F)(F)c1cccnc1Oc1ccc(C2=NCCS2)cc1,3.1%,-8.3%[46.1 µM],29.9*,58.6*,?,2.62µM*
O=C1CCCc2oc3c(cc(NS(=O)(=O)c4ccc5c6c(cccc46)C(=O)N5)c4ccccc43)c21,3.3%[46.1 µM],11.2µM*,11.9,13.3,?,11.7µM*
CCCC(=O)Nc1ccc2c(c1)COC2=O,10.9%,7.5%[46.1 µM],6.1,24.6,53.5%,126.9%
CC(=O)c1c(C)[nH]c(C(=O)Nc2ccc(C)c(S(=O)(=O)Nc3ccc(C)cc3C)c2)c1C,·,·,-1.6,-5.4,13.1µM*,?
Cc1ccccc1C(=O)Nc1ccc(C(=O)N/N=C/c2ccccn2)cc1,9.8%[46.1 µM],3.9%[46.1 µM],-1.1,-8.3,8.1%,9.9%
CCCCCCCC(=O)NNC(=O)c1c(O)c2ccccc2n(CC)c1=O,-8.7%[46.1 µM],?,-4.1,-15.5,-11.3%,-5.5%
CCOC(=O)c1cnc2ccc(C(=O)OC)cc2c1Nc1ccc2c(c1)OCCO2,?,?,-2.5,-3.3,?,10.4µM*
Cc1cccc(-c2nn(-c3ccccc3)cc2C(=O)NCC(c2cccs2)N2CCOCC2)c1 (centres undefined),-14.0%[46.1 µM],?,·,·,13.1µM*,?
O=C(O)c1cccc(NC(=O)c2ccccc2NC(=O)c2ccccc2F)c1,2.0%[46.1 µM],?,-2.6,-6.4,25.3%,-10.6%
Cc1oc2cc3oc(=O)c(CC(=O)N[C@@H](C)C(=O)NC(Cc4ccc(Cl)cc4)C(=O)O)c(C)c3cc2c1C (some centres undefined),·,·,-0.8,-3.5,-2.7%,104.1%
COc1cccc(CN(C)C(=O)c2ccccc2Sc2ccccc2C#N)c1,-27.9%,-28.4%,9.4,-10.7,18.5%,-25.3%
COC(=O)c1ccccc1NC(=O)c1ccc2c(c1)OCCCO2,?,7.8%[46.1 µM],22.5*,30.1,-61.2%,?
COc1ccc(CCNC(=O)COc2coc(CN3c4ccccc4CC3C)cc2=O)cc1OC (centres undefined),?,?,·,·,9.28µM*,?
CC(NC(=O)COC(=O)c1cccc(S(=O)(=O)N2CCCC2)c1)c1ccccc1 (centres undefined),13.7%,14.6%,·,·,·,·
SMILES,Lassa entry inh,Marburg entry inh,Cycloheximide cs,Shiga inhibitor,Pf growth 48h,Pf growth 96h
Cc1oc2c(CN(C)C)c(O)ccc2c(=O)c1-c1cscn1,2.9%,-0.1%,1.4,-11.2,67.9%,?
C/C(=C\C(=O)c1ccc(C)cc1)NCc1ccc(F)cc1,0.0%,-23.0%,·,·,·,·
COc1cc(NC(=O)Cc2nn(C)c(=O)c3ccccc23)cc(OC)c1OC,4.1%,-29.2%,19.7*,24.1,13.1µM*,10.4µM*
O=C(N/N=C/c1ccc[nH]1)c1cccc(Br)c1,?,?,30.8*,+,1.9%,13.1%
COCCNC(=O)c1ccc(N2CC3CC(C2)c2cccc(=O)n2C3)c(NC(=O)c2ccc(F)cc2)c1 (centres undefined),·,·,-1.7,-2.2,13.4%,?
CC1CCN(CCCNC(=O)c2coc3nc4ccccc4nc23)CC1,22.3%,3.2%,1.7,-3.7,?,38.2%
[O-][n+]1cccc2ncc3cscc3c21,27.2%,10.7%,-1.3,-38.3,4.2%,0.1%
O=C(OCC(=O)N1CCc2ccccc2C1)c1ccc(Cl)c([N+](=O)[O-])c1,·,·,·,·,?,-18.3%
O=C(Cn1cnc([N+](=O)[O-])n1)c1ccccc1,17.5%,2.8%,-3.0,21.9,27.3%,?
CC1(C)CN=C(N(C(=O)Nc2ccccc2)c2ccccc2F)S1,19.3%,-8.8%[14.2 µM],16.6*,61.7*,-28.6%,-10.7%
Cc1[nH]nc2nc(SCC(=O)NC3CCCCC3)n(-c3ccc(Br)cc3)c(=N)c12,·,·,-1.5,-3.9,-12.6%,13.1µM*
Clc1ccc2c(N/N=C/c3cccc(Br)c3)ccnc2c1,?,?,11.3,43.3,0.586µM*,0.329µM*
CCC1(CC)NC(=O)N(CC(=O)OCC(=O)Nc2ncc(Cl)cc2Cl)C1=O,10.9%,-5.1%,·,·,6.2%,9.7%
CCC1=C(OC(=O)N(CC)CC)N2C(=O)OC(=NCC3CC3)[C@]2(C)[C@H]2C1=CC[C@H]1C(=O)N(C)C(=O)[C@H]12,·,·,-3.0,-7.2,8.28µM*,10.4µM*
CCn1cc(Br)c(C(=O)Nc2ccc(F)c(Cl)c2)n1,10.4%,-12.0%,53.5*,73.4*,104.4%,4.3%
O=C(Cc1n[nH]c(=O)c2ccccc12)OCc1c(Cl)cccc1Cl,0.631µM*,0.517µM*,-2.3,-1.0,-11.0%,-5.6%
Nc1nc(SCC(=O)c2ccc([N+](=O)[O-])cc2)n[nH]1,·,·,-0.6,18.8,15.1%,15.4%
CCOc1ccccc1NC(=O)Cn1nnc(C(=O)NCCc2ccc(OC)c(OC)c2)c1N,27.0%,-18.9%,-2.6,2.4,-11.9%,?
